Source: PubChem BioAssay
This is a sample that favours compounds with a hit; in the whole collection about 5.3% have one here.
FBPA coupling cs: inhibits coupling enzyme system, counter-screen for aldolase hits. activity change, negative = inhibition, % at 58.2 µM, hits read low. 290,000 tested, 0.67% active. coupling enzyme system counterscreen, AmpLite Red fluorescence; in the data active = activity change below about -30%
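Counterscreen lacking aldolase: glyceraldehyde-3-phosphate coupling-enzyme reagent preincubated 10 min at RT with compound (at 57.5 uM final), then substrate/coupling system with AmpLite Red added; fluorescence read at 525/598 nm after 20 min RT.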
Sfp inh: inhibitors of Bacillus subtilis Sfp phosphopantetheinyl transferase; Potency, µM, inactives show largest response in the series, negative = inhibition, usual class: inhibitors; Biochemical Sfp PPTase activity, qHTS; 310,000 tested, 3.5% active; Q9F4F7;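 also: the enzyme is Sfp with the accession as filed and its product quenches rhodamine fluorescence; potency is read from the fitted curve at half-maximal effect; 0% = enzyme reaction without inhibitor and -100% = no enzyme wells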
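Fluorescence-quenching assay: 15 nM Sfp-PPTase preincubated 15 min at room temperature with compound, then 5 uM rhodamine-CoA and 12.5 uM BHQ-2-labelled YbbR peptide added. Fluorescence (ex 525/em 598 nm) read at start and after 30 min; difference gives rate.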
KDM4E inh: blocks human JMJD2E demethylase activity. Potency, µM (series often up to 57.1 µM), without a hit: at the top dose activity change, negative = inhibition, hits mostly inhibitors. B2RXH2. AID 2147. 230,000 tested, 1.6% active. JMJD2E catalytic domain, FDH-coupled NADH fluorescence (FDH is formaldehyde dehydrogenase);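 also: potency is read from the fitted curve at half-maximal effect; 0% = wells with enzyme and -100% = buffer wells without enzyme; nearly all actives have a fitted effect of over 50% in size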
Target sequence (B2RXH2 1-337 limits assumed): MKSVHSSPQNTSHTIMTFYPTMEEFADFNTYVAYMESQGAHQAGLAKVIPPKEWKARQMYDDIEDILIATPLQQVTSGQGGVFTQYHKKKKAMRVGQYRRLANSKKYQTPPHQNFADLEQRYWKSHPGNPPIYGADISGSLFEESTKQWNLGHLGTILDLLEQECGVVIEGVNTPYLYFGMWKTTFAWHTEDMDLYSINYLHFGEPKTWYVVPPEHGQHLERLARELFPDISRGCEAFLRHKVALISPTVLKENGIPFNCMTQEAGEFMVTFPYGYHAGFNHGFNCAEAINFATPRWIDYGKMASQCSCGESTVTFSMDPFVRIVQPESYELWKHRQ
Tau fibril ThT: inhibitors of human tau fibril formation, thioflavin T binding; P10636; 270,000 tested, 2.1% active; Potency, µM (highest dose often 57.4 µM), for inactives: top-dose activity, negative = inhibition, hits mostly inhibitors; recombinant tau K18 P301L, heparin-induced fibrillization, ThT fluorescence; AID 1460; also: potency is read from the fitted curve at half-maximal effect; nearly all actives have a fitted effect of over 55% in size
Target sequence (P10636 561-689 P618L limits assumed): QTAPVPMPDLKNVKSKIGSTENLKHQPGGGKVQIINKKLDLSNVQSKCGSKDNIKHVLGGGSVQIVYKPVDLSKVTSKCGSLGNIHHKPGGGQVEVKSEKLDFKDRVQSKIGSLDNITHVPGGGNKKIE
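In this qHTS, human K18 P301L tau is incubated with compound and heparin for 6 hr at 37 C, and Thioflavin T fluorescence then reports fibril load.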
Tau fluor cs: counter-screen for tau fibril formation inhibitors; tau K18 P301L (four-repeat tau fragment) Alexa594 fluorescence, heparin fibrillization; Potency, µM (top dose mostly 57.7 µM), inactives show top-dose activity change, negative = decrease; 280,000 tested, 0.93% active; AID 1463; also: potency is read from the fitted curve at half-maximal effect; nearly all actives have a fitted effect of over 55% in size
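Human K18 P301L tau (15 uM unlabeled plus 0.24 uM Alexa 594-labeled, final) in 100 mM sodium acetate pH 7 was mixed with compound and 20 uM heparin and incubated 6 hr at 37 C.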
Tau fibril FP: inhibitors of human tau fibril formation. K18 P301L tau heparin fibrillization, Alexa594 FP, 6 h. Potency, µM (series often up to 57.7 µM), inactives show at the top dose activity, negative = inhibition, most hits filed as inhibitors. 280,000 tested, 0.39% active; also: potency is read from the fitted curve at half-maximal effect; nearly all actives have a fitted effect of over 55% in size
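Quantitative HTS format: compounds meet 15 uM recombinant K18 P301L tau and Alexa 594-tau tracer in 100 mM sodium acetate pH 7; 20 uM heparin triggers fibrillization at 37 C over 6 hr; FP gives the signal.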
* = called active by the depositor; u = inconclusive; x = no result shown; ! = not confirmed by another sample; [ ] = dose if it differs, or a comment. Unless noted, calls follow the shape of the dose curve; as a rule, active = well fitted curve in the direction sought with a large enough effect; inconclusive = small, poorly fitted or top-dose-only effect, or another doubt; inactive = no such curve, though single readings can be large; an effect the other way counts as inactive or inconclusive. Unless noted, % is scaled to controls: 0 for no effect and ±100 for the full control effect.

SMILES	FBPA coupling cs	Sfp inh	KDM4E inh	Tau fibril ThT	Tau fluor cs	Tau fibril FP
O=C(O)Cc1sc(N/N=C\c2ccccc2)nc1-c1ccccc1	0	40µM*	5%	10µM*	u	u
COc1c2c(cc3c1C(CC(O)Cc1ccccc1)N(C)CC3)OCO2 (stereo not given)	-3	-3%	x	x	x	x
CC1(C)C2CC[C@]1(C)[C@@H](O)C2	x	13%	x	x	x	x
CN(C)S(=O)(=O)c1cccc(-n2sc3ccccc3c2=O)c1	4	1.6µM*	3.5µM*	u	-22%	u
Cc1cc(NC(=O)Cn2c(=O)n(Cc3ccccc3)c(=O)c3ccccc32)no1	5	25µM*	3%	-11%	-27%	-10%
CCOc1cc(/C=N/N=C(N)N)ccc1OCc1ccc(Cl)cc1	-1	20µM*	1%	-16%	u	12%
Cn1nc(C(F)(F)F)c2cc(C(=O)Nc3ccc(C(F)(F)F)cc3)sc21	-2	12%	-11%	x	u	28µM*
CCN(c1cccc(C)c1)S(=O)(=O)c1nnc(NC(=O)C2CCCCC2)s1	x	x	x	u	-24%	-10%
COc1ccc(N=N/C(=C\O)C(=O)c2ccco2)cc1	5	-10%	-1%	8.9µM*	u	4%
O=C1N=C(N2CCN(c3ccccc3)CC2)S/C1=C\c1ccco1	-24	-65%	-27%	14µM*	-18%	-9%
Cc1ccc2c(c1C)NC(C(=O)O)C1CC=CC21 (stereo not given)	-6	45µM*	20µM*	11µM*	u	u
O=C1CC(c2ccco2)Cc2nc(N3CCc4ccccc4C3)ncc21 (stereo not given)	-3	25µM*	-6%	u	-14%	-3%
CCC(Cc1ccccc1)NC(=O)c1ccc2nc(N3CCC(C)CC3)sc2c1 (stereo not given)	x	x	x	-9%	-5%	-5%
C=CCOc1ccccc1C(=O)/C=C1/C(=O)Nc2ccccc21	-1	79µM*	x	x	x	x
CC(C(=O)O)N1C(=O)/C(=C/C=C/c2ccco2)SC1=S (stereo not given)	x	50µM*	0.89µM*	8.9µM*	u	u
CCOCCCN(Cc1ccco1)S(=O)(=O)c1cc2c(cc1Cl)NC(=O)CO2	x	x	x	-7%	-15%	-2%
Cc1ccsc1C1NC(=O)c2c(sc3c2CCCC3)N1 (stereo not given)	0	45µM*	u	3.2µM*	-28%	u
Cc1cccc(C(=O)Oc2ccccc2/C=N/Nc2ccc([N+](=O)[O-])cc2)c1	0	13%	-4%	u	4µM*[quencher]	7%
CCn1c(C)nc2cc(C(=O)N/N=C/c3cccc(OC)c3O)ccc21	-3	22%	0%	u	-25%	4%
CCOc1ccc(NC(=O)Cn2c(=O)n(-c3ccccc3)c(=O)c3ccc(C(=O)NCc4ccc5c(c4)OCO5)cc32)cc1	x	x	x	15%	-22%	u
N#Cc1cccc(-n2nnnc2-c2ccccn2)c1	1	5%	u	6.3µM*	14µM*[quencher]	-2%
CCOc1ccc(-c2nc(SCC(=O)Nc3ccc4c(c3)OCO4)c(-c3ccc(F)cc3)[nH]2)cc1	x	x	x	u	u	2%
Cc1cccc(/C=N/c2sc3c(c2C(=O)OC(C)(C)C)CCN(C)C3)c1O	-4	0%	-22%	u	-13%	1%
Cc1ccc(NC(=S)/C(=C(\[O-])c2ccc(C)c([N+](=O)[O-])c2)[n+]2ccccc2)cc1C	2	4%	-2%	u	-20%	11%
CCn1nnc2cc(C(=O)Nc3ccc(Cl)cc3C)ccc21	x	x	x	-9%	-1%	-2%
